Compound activity deposited in PubChem by University of Kansas High Throughput Screening Laboratory.
Pf apPOL block: Pf-apPOL DNA polymerase inhibition | Recombinant Pf-apPOL, molecular beacon fluorescence, 1.5 h | inhibition, % at 10 µM | 0.25% of 210,000 active
mHTT CaM bind: disrupts binding of mutant huntingtin to calmodulin; P42858; AlphaScreen His-mHTT/GST-CaM binding, luminescence; inhibition, % at 15 µM; 3.6% of 190,000 active; AID 1671202
Large screens that a line does not name were inactive; ! = not active in a repeat. An excerpt weighted towards active compounds, which were near 3.6% of everything screened. Cut-off read from the data, not from the text of the source: active = inhibition above about 50%; inactive = the rest.

O=C(c1ccc(F)cc1)N1CCCCCC1	none
Cc1ccc(C2=NNC(C)(CC(=O)Nc3ccccc3)S2)cc1 (configuration not stated)	mHTT CaM bind 72
O=[N+]([O-])c1ccc(C2Nc3c(O)cc(Cl)c([N+](=O)[O-])c3C3C=CCC32)cc1 (configuration not stated)	mHTT CaM bind 92
Cc1cc(C(=O)Nc2ncc([N+](=O)[O-])s2)ccc1[N+](=O)[O-]	none
CCOc1ccc(C(=O)N2CCN=C2N2CCN(c3cccc(Cl)c3)CC2)cc1	mHTT CaM bind 100.1
CCN(CC)C(=O)CNC(=O)c1nn(-c2ccc(OC)c(Cl)c2)c(=O)c2ccccc12	mHTT CaM bind 56
COc1ccc(C=C2Oc3c(ccc(O)c3CN3CCCCC3)C2=O)c(OC)c1	none
O=C(NCCO)/C(=C\c1ccc2c(c1)OCO2)NC(=O)c1ccc(Br)cc1	none
Cc1sc(/C=C(/C#N)C(N)=S)cc1[N+](=O)[O-]	none (no result: Pf apPOL block)
Cc1nc(-c2ccc(C(=O)NC(C)(C)C)c(F)c2)no1	none
O=C(O)CC(C(=O)O)n1nc(-c2ccccc2)cc1-c1ccccc1 (configuration not stated)	Pf apPOL block 96
O=C(c1cc(F)ccc1Cl)N1CCc2c(nc3cc(-c4ccccc4)[nH]n3c2=O)C1	mHTT CaM bind 71
Oc1c(C=NCc2ccccc2Cl)[nH]c2ccc(Br)c(Cl)c12	mHTT CaM bind 72.0
COCCn1cc2c3c(cccc31)CN(C(=O)c1ccccc1)CC2	none
Cc1cc(C)nc(SCCCCSc2nc(C)cc(C)n2)n1	none
CCOC(=O)C1C(=O)C=C(c2ccc(C)cc2)CC1c1ccc(C(C)C)cc1 (configuration not stated)	none
CCOc1ccccc1C1CC(c2ccccc2)Nc2ncnn21 (configuration not stated)	none
COc1ccc(C2CC(=O)C3=C(C2)Nc2ccccc2NC3c2ccc(C)s2)cc1OC (configuration not stated)	none
O=C(Nc1ccccc1-c1nc2ccccc2[nH]1)c1cccc([N+](=O)[O-])c1	none
CCCc1oc2cc(OCC(=O)OC)c(CC)cc2c(=O)c1-c1ccc2c(c1)OCCCO2	none
OCCN1CCN(C(c2cccs2)c2ccc3cccnc3c2O)CC1 (configuration not stated)	Pf apPOL block 96, mHTT CaM bind 100
Nc1ccc(-c2nc3ccccc3n2CCOc2ccccc2)cc1	none
O=C(c1ccc2c(c1)C1C=CCC1C(c1ccc([N+](=O)[O-])cc1)N2)N1CCOCC1 (configuration not stated)	mHTT CaM bind 70
Cc1cc(C)n(-c2ccnc(NCc3ccc(Cl)cc3)n2)n1	none
COCCC1CCN(C(=O)Cc2cccc(Cl)c2)CC1	none
O=C(CSc1nc2c(c(=O)n1-c1ccc([N+](=O)[O-])cc1)SCC2)NCCc1ccccc1	none
N#CC1=C(SCC(=O)Nc2ccccc2)NC(=O)C(C#N)C12CCCC2 (configuration not stated)	none
COc1ccccc1-n1c(CSc2ccccc2[N+](=O)[O-])n[nH]c1=S	none (no result: mHTT CaM bind)
C=C1CCN([C@@H](CC(C)C)C(=O)NCc2ccc(OC)cc2)S(=O)(=O)c2ccccc21	none
CC(C)Cc1nn2c(N)c(C=C3C=Nc4ccccc43)c(=O)nc2s1	none
Nc1ccc(Cl)c2c1C(=O)c1ccccc1C2=O	mHTT CaM bind 59
CCCNC(=O)C1CCN(c2cc(C)c3cc(NC(C)=O)ccc3n2)CC1	none
O=C(Nc1ccc(NC(=O)c2cccc(Br)c2)cc1)c1ccccc1	none
CCc1ccc(C(=O)Nc2n[nH]c(C)n2)cc1	none
COc1ccc(C2=N/C(=C\c3cc(Br)ccc3F)C(=O)O2)cc1OC	none
O=C(NCCc1ccccc1)N1CCC2(CC1)Nc1ccccc1-n1cccc12	mHTT CaM bind 68.6
COC(=O)c1c2c(nc3ccc(C)cc13)CCN(C(=O)c1cccc(C)c1)C2	none
COc1cc(C(O)C[N+](=O)[O-])ccc1OCc1ccccc1 (configuration not stated)	none
O=S(=O)(NC1CC1)c1ccc(F)cc1	none
CCn1cc2c3c(cccc31)CN(C(=O)COc1ccc(F)cc1)CC2	mHTT CaM bind 74
O=[N+]([O-])c1cccc(CNc2ccc3c(c2)CCC3)c1	mHTT CaM bind 89
O=C1C(Nc2cccc(I)c2)=C(N2CCCC2)C(=O)c2ccccc21	mHTT CaM bind 99
Cc1ccc2[nH]cc(CCNC(=O)CC3CCN(C(=O)c4ccccc4Cl)CC3)c2c1	mHTT CaM bind 79
O=C(Nc1cccc(Cl)c1)C1CCN(S(=O)(=O)c2ccc(Br)s2)CC1	none
COc1ccc(-c2nnc(C)c(NC3CCCC3)n2)cc1	mHTT CaM bind 52.3
O=C1C=C(c2ccc(Cl)cc2)C(=O)N1c1ccccc1Cl	mHTT CaM bind 62
O=C1OC(c2ccccc2)(c2ccccc2)c2ccccc21	none (no result: mHTT CaM bind)
CCCc1nc(-c2c(C)cc(C)nc2NC(=O)c2ccccc2Br)no1	none
NC(=NOC(=O)Nc1cccc(C(F)(F)F)c1)C1CSCCS1 (configuration not stated)	none (no result: mHTT CaM bind)
CC(C)(Oc1ccc(Cl)cc1)C(=O)Nc1nnc(C2CC(=O)N(c3ccccc3)C2)o1 (configuration not stated)	mHTT CaM bind 98
COc1ccc(CCN2COc3cc4c(cc3C2)OCO4)cc1	none
COc1ccccc1CC(=O)N1CCC2(C1)NCc1ccccc1NC2=NC(C)(C)C (configuration not stated)	none
Cc1ccc2nc(/C(C#N)=C/c3ccc(-c4ccc5c(c4)C(=O)NC5=O)o3)[nH]c2c1	mHTT CaM bind 68
O=C1C(=O)N(Cc2ccc(Cl)cc2)c2ccc(Cl)cc21	mHTT CaM bind 78!
Cc1ccc(-c2nc3c4cnn(C)c4ncn3n2)cc1	none
Cc1[nH]nc2nc(SCC(=O)NCc3ccco3)n(-c3cccc(Cl)c3)c(=N)c12	mHTT CaM bind 50
Cc1oc(C(C)(C)C)cc1C(=O)NCCSCc1c(F)cccc1Cl	none (no result: mHTT CaM bind)
Cc1ccc(/C=C(/C#N)C(N)=S)s1	none (no result: Pf apPOL block)
CCOc1ccccc1C(=O)N1CCc2c(c(C(=O)NCc3ccc(F)cc3)nn2C)C1	mHTT CaM bind 73.3
Cc1ccc(C(=O)N2CCc3c(c(-c4nc(-c5ccccc5)no4)nn3C)C2)cc1	none
CC1(C)OC(=O)C(=Cc2ccc(-c3cccc(Cl)c3)o2)C(=O)O1	mHTT CaM bind 55.0
COCCn1cc2c3c(cccc31)CN(C(=O)Cc1cccc(F)c1)CC2	none
Cc1cc(C2CCCN2C(=O)Cc2ccc(Cl)cc2)no1 (configuration not stated)	none
CCCn1c(=O)c(-c2nc(-c3ccccc3C)no2)c(O)c2ccccc21	none
COc1ccccc1C1CC(c2ccc(C)cc2)Nc2nc(N)nn21 (configuration not stated)	none
CCCCC(C(=O)O)n1c(O)c(C=C2C=Nc3ccccc32)sc1=S (configuration not stated)	mHTT CaM bind 100
O=C1c2ccccc2-c2onc3c(Cl)cc(O)c1c23	mHTT CaM bind 53
C#CCN1C(=O)S/C(=C\c2cn(CC(=O)N3CCOCC3)c3ccccc23)C1=O	mHTT CaM bind 75
Clc1ccc(OCCn2cnc3ccccc32)c(Cl)c1	none
CCCN(CCC)c1c([N+](=O)[O-])cc([N+](=O)[O-])c2cccnc12	mHTT CaM bind 80
CCN(CC)S(=O)(=O)c1ccc(C(=O)Nc2nnc(-c3cccs3)o2)cc1	none
Cn1ncc(N2CCC(C(=O)NCc3ccco3)CC2)cc1=O	none
CC(C)COc1ccc2c(c1)c1c3n2CCNC3CCC1 (configuration not stated)	none (no result: Pf apPOL block)
O=[N+]([O-])c1ccccc1CNc1ccc2cn[nH]c2c1	mHTT CaM bind 59
CCOc1ccc(CCNC(=O)Cn2nnc(-c3ccc(F)cc3)n2)cc1OCC	none
Cc1ccc(S(=O)(=O)N2CCC(C(=O)N3CCc4ccccc4C3)CC2)cc1	none
COc1ccc(OC)c(C2SCCN2S(=O)(=O)c2cccc(C)c2)c1 (configuration not stated)	none
CCCCc1ccc(/C=C(\C#N)C(N)=S)s1	mHTT CaM bind 63.1 (no result: Pf apPOL block)
O=C(NCc1cccs1)C1CCCN(c2cnn(Cc3ccccc3)c(=O)c2)C1 (configuration not stated)	none
